Results from PubChem BioAssay (NCATS).
Inconclusive results are not listed. Active and inactive are the calls of the source. The call rests on the fitted dose curve; in most records, active means well fitted inhibition curve with a large enough effect; inconclusive means small, poorly fitted or top-dose-only effect; inactive means flat fitted curve, though single readings scatter.

Experiments:
Assay in all cases: qHTS profiling for inhibitors of Plasmodium falciparum proliferation (AID 504749); further: nearly all actives have a fitted effect of over 60% in size
Settings in all cases: P. falciparum in erythrocytes, SYBR Green DNA, 72 h; series mostly up to 28.7 µM
CP265 = test system: CP265
Method in brief: (§1)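 Fluorescence of SYBR Green-bound parasite DNA, read at 485/535 nm, served as the growth measure. Infected erythrocytes were cultured with compound 72 h; artemisinin (0.29 uM) and DMSO wells defined the normalization range.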

CP268 = test system: CP268
Method in brief: as §1

CP269 = test system: CP269
Method in brief: as §1

CP286 = test system: CP286
Method in brief: as §1

CP291 = test system: CP291
Method in brief: as §1

CP297 = test system: CP297
Method in brief: as §1

CP305 = test system: CP305
Method in brief: as §1

CP315 = test system: CP315
Method in brief: as §1

CP262 = test system: CP262
Method in brief: as §1

CP266 = test system: CP266
Method in brief: as §1

Measured: Potency
Potency means the concentration at half of the fitted maximal effect.

COc1ccc2cc(CCC(C)=O)ccc2c1
inactive: CP265 | CP268 | CP269 | CP286 | CP291 | CP297 | CP305 | CP315

CCOc1cc(NC(C)=O)ccc1C(=O)OC
inactive: CP262 | CP265 | CP268 | CP269 | CP286 | CP291 | CP297 | CP305 | CP315

CCCCCCCCCCOc1cc2c(=O)c(C(=O)OCC)c[nH]c2cc1OCC
inactive: CP315
active: CP268 2.4 nM | CP286 3.5 nM | CP305 2.1 nM

CC1CCN(CCCC(=O)c2ccc(F)cc2)CC1
inactive: CP265 | CP266 | CP268 | CP269 | CP286 | CP291 | CP297 | CP305 | CP315
